Screens deposited in PubChem BioAssay by National Center for Advancing Translational Sciences (NCATS).
This is one part of a sample in which hits are shown more often than they occur.
DT40 TDP1 CPT: DT40-hTDP1 cell growth loss with CPT; chicken DT40 Tdp1-/-;hTDP1 cells + 20 nM CPT, ATP luminescence, 48 h; Potency, µM (titrated, usually from 46.2 µM), inactives show top-dose activity change, negative = growth inhibition, actives largely listed as inhibitors; actives 12% (n = 420,000); also: potency is read from the fitted curve at half-maximal effect; nearly all actives have a fitted effect of over 55% in size
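Cell growth measured by CellTiter-Glo luminescence after a minimum 48 h, 37 C compound exposure with 20 nM CPT in Tdp1-knockout DT40 cells stably expressing hTDP1, seeded 400/well; qHTS titration format.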
HT1080 IDH1KD tx: toxicity to HT-1080 IDH1 knockdown cells (counter line). HT-1080 IDH1 knockdown viability, ATP luminescence, 48 h. Potency, µM (series often up to 46.1 µM), without a hit: at the highest dose activity, negative = toxicity, most hits filed as cytotoxic. actives 2% (n = 360,000);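 also: potency is read from the fitted curve at half-maximal effect; 0% = DMSO wells and -100% = cell-free medium wells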
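% activity derives from luminescence (CellTiter-Glo), normalised to DMSO and no-cell wells. HT-1080-IDH1KD cells, 750/well, had 48 h compound exposure at 37 °C.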
IL1B secr inh: blocks inflammasome-driven IL-1 beta release. THP-1 LPS/ATP IL-1B secretion, AlphaLISA, 16 h; hits give low values. activity change, % at 57.5 µM. actives 4.7% (n = 360,000); in the data active = activity change below about -50%; inconclusive = mostly about -30% to -49%
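Secreted IL-1B measured by AlphaLISA bead assay after 16 h compound exposure of THP-1 cells; compounds (final up to 57.5 uM) added 1 h before LPS (250 ng/mL) and ATP (1.25 mM) stimulation; lower signal means less secretion.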
TDP1 cell noCPT: qHTS for Inhibitors of human tyrosyl-DNA phosphodiesterase 1 (TDP1): qHTS in cells in absence of CPT; AID 686978, 2013; Potency, µM (series often up to 46.2 µM), without a hit: at the highest dose activity change, negative = growth inhibition, most hits filed as inhibitors; actives 15% (n = 420,000); DT40 Tdp1-/- hTDP1 cells, no CPT, ATP luminescence, 48 h; also: potency is read from the fitted curve at half-maximal effect; nearly all actives have a fitted effect of over 55% in size
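Luminescent ATP content (CellTiter-Glo) served as the growth readout. Knockout chicken DT40 cells expressing human TDP1 were exposed to compounds without camptothecin for a minimum 48 hr at 37 °C.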
ALOX12 inh: ALOX12 (human) lipoxygenase inhibition | P18054 | purified 12hLO, xylenol orange hydroperoxide absorbance | Potency, µM (series often up to 108 µM), for the others: at the top dose activity change, negative = inhibition, actives largely listed as inhibitors | actives 1.1% (n = 580,000) | AID 1671190; also: potency is read from the fitted curve at half-maximal effect
Target sequence (P18054 whole entry, looked up): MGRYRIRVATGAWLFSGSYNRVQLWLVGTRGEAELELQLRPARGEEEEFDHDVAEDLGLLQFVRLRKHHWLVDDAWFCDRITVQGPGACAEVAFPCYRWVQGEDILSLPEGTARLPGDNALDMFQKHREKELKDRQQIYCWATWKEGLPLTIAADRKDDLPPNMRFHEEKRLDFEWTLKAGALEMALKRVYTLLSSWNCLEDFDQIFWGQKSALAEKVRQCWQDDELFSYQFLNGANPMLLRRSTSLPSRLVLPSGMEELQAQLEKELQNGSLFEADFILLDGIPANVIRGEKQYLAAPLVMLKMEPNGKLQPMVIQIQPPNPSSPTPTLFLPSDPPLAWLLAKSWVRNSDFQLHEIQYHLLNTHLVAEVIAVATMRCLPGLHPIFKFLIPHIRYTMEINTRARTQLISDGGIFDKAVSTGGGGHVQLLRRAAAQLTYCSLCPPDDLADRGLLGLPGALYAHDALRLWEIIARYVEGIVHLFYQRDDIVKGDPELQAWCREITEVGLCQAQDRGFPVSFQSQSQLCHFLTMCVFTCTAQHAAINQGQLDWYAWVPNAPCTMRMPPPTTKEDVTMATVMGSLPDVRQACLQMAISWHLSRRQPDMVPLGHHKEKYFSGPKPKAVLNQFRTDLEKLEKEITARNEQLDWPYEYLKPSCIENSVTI
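Purified human 12hLO at 150 nM in 25 mM Hepes, 0.01% Triton X-100, pH 7.0, preincubated 15 min at room temperature with compound. Reaction started with 40 uM arachidonic acid, 30 min at room temperature. Hydroperoxide measured by Fe-xylenol orange, 573/405 nm absorbance ratio.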
HT1080-NT tox: kills 2HG-producing HT-1080-NT fibrosarcoma cells. AID 686970. actives 1.6% (n = 360,000). Potency, µM (top dose mostly 46.1 µM), for the others: at the top dose activity, negative = less viability, hits mostly cytotoxic. HT-1080-NT fibrosarcoma viability, CellTiter-Glo ATP luminescence, 48 h;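 also: NT is the 2HG producing partner of a matched IDH1 knockdown line; potency is read from the fitted curve at half-maximal effect; 0% = DMSO-treated cells and -100% = media-only wells without cells; nearly all actives have a fitted effect of over 55% in size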
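Luminescent CellTiter-Glo readout after 48 hours of compound exposure at 37 degrees C defined viability of HT-1080-NT cells. Activity was normalized to DMSO wells and cell-free media wells; concentration-response curves were fitted and assigned curve classes.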
Active calls of the source: *; i = inactive; ? = inconclusive; . = no result given; [ ] = dose if it differs, or a comment. Unless noted, calls follow the shape of the dose curve; as a rule, active = well fitted curve in the direction sought with a large enough effect; inconclusive = small, poorly fitted or top-dose-only effect, or another doubt; inactive = no such curve, though single readings can be large; an effect the other way counts as inactive or inconclusive. Unless noted, % is scaled to controls: 0 for no effect and ±100 for the full control effect.

SMILES	DT40 TDP1 CPT	HT1080 IDH1KD tx	IL1B secr inh	TDP1 cell noCPT	ALOX12 inh	HT1080-NT tox
O=S(=O)(c1c(F)cccc1F)N1CCN(Cc2c(O)ccc3ccccc23)CC1	-0.2%	-6.0%	0.0	6.4%	12.6µM*	-6.7%
COC(=O)/C=C1\OC(c2ccccc2)c2ccccc21 (centres undefined)	?	-1.8%	98.3	?	-19.4%	-2.8%
CCCCOc1ccc(C(=O)NCC(c2ccc(Cl)cc2)N2CCOCC2)cc1 (centres undefined)	14.6µM*	.	.	20.6µM*	6.3%	.
CC(=O)c1cccc(NC(=O)C(Sc2ccc(C(F)(F)F)cn2)c2ccccc2)c1 (centres undefined)	.	.	.	.	-43.3%	.
COc1ccccc1-c1[nH]ncc1CN1CCCCCNC(=O)[C@@H]2CCC[C@@H]21	.	.	.	.	i	.
COc1cc(-c2cc(C(=O)Nc3cccc(C(C)=O)c3)c3ccccc3n2)cc(OC)c1OC	6.51µM*	?	-19.3	?	14.7%	-24.6%
CC(=O)CCc1oc2ccc(C)cc2c1-c1ccc(C)o1	11.6µM*	-10.3%	-1.1	14.6µM*	?	-17.2%
O=C(c1ccccc1C(=O)N1CCN(c2ccccc2F)CC1)N1CCN(c2ccccc2F)CC1	18.4µM*	-3.1%	17.5	?	-5.4%	-5.7%
O=c1c2cn[nH]c2nc(SCc2cc(=O)n3cc(Br)ccc3n2)n1-c1ccc(Br)cc1	?	?	-51.0*	?	1.5%	-22.8%
COC(=O)[C@]12CCCCC=C1N(CCC1=CCCCC1)C(=O)[C@H](CC(=O)NCc1cccs1)C2	?	-28.5%	-11.2	16.4µM*	2.1%	?
Cc1c(Cc2ccccc2)sc(/N=C/c2ccc3ccccc3c2)c1C(N)=O	0.731µM*	2.91µM*	44.3	0.82µM*	.	2.91µM*
Cc1nc2ccc(C(=O)OC(C)C(=O)NC(=O)NCc3ccccc3)cc2nc1C (centres undefined)	.	.	.	.	-17.9%	.
CC(=O)Nc1ccc(C(C#N)=Cc2ccc(N(C)CCC#N)cc2)cc1	?	-12.3%	-29.9	14.6µM*	4.4%	-13.0%
CCOc1ccc(C(C)=O)cc1CSc1nnc(-c2cccs2)n1CC1CCCO1 (centres undefined)	?	1.5%	?	18.4µM*	12.8%	3.6%
COc1cc(C2c3cc4c(cc3C3OC(=O)C2C3CO)OCO4)cc(OC)c1OC (centres undefined)	0.0103µM*	0.0164µM*	50.0	0.0164µM*	-3.5%	0.0103µM*
CCCCOC(=O)Cn1c(=O)n(CC(=O)OCCCC)c2ccccc21	-11.6%	0.8%[9.24 µM]	12.1	-20.4%	0.0%	3.3%
CCC(=O)Nc1nc(C)c(-c2csc(Nc3ccccn3)n2)s1	?	?	-96.0*	?	?	?
O=C1c2ccccc2-c2n[nH]c(=O)c3ccc(N4CCCCC4)c1c23	9.2µM*	?	-94.3*	9.2µM*	6.8%	?
CCc1ccccc1OCC(=O)c1ccc2c(c1)N(CCCC(=O)NCC1CCCO1)C(=O)CO2 (centres undefined)	.	.	.	.	53.8%	.
CCSc1ccccc1C(=O)NC12CC3CC(CC(C3)C1)C2	.	.	.	.	9.5%	.
Cc1cccc(C2CC(c3ccc(Br)cc3)Nc3nc(N)nn32)c1 (centres undefined)	20.6µM*	0.2%	-13.8	23.1µM*	-5.2%	1.7%
COc1ccccc1OCC(O)CN1CCN(C(=O)c2ccccc2)CC1 (centres undefined)	16.0%	12.4%	10.1	-7.7%	?	16.6%
CC(C)(C)OC(=O)C[C@@H]1C/C=C\C[C@H](CC(=O)N[C@H](CO)Cc2ccccc2)C(=O)N[C@H](C(C)(C)C)COC1=O	?	0.2%	-2.6	?	16.1%	4.4%
Cc1c(Cc2ccccc2)c(=O)oc2c(C)c(OS(C)(=O)=O)ccc12	.	.	.	.	1.3%	.
Cc1nc2ccccc2n1CC(O)COc1ccc(Br)cc1 (centres undefined)	?	-14.3%	?	18.4µM*	2.6%	-20.9%
SMILES	DT40 TDP1 CPT	HT1080 IDH1KD tx	IL1B secr inh	TDP1 cell noCPT	ALOX12 inh	HT1080-NT tox
COc1cc2ccccc2cc1C(=O)NC1CCCC1	?	-3.1%	-16.1	?	-14.3%	2.6%
CN(C)C(=O)CSc1nc2ccccc2n1Cc1ccccc1	?	-5.5%	10.3	?	0.4%	-4.3%
Cc1ccc(NC(=O)CCc2cc(C(C)(C)C)c(O)c(C(C)(C)C)c2)cc1	.	.	.	.	-21.9%	.
CCc1cccc(N2C(=O)CS(=O)(=O)C23C(=O)N(Cc2ccccc2)c2ccc(C)cc23)c1 (centres undefined)	?	.	.	18.4µM*	-9.4%	.
COc1ccc(-c2c(C(F)(F)F)nn(C)c2NC(=O)c2cccnc2)cc1	16.7%	-5.2%	13.2	-18.2%	2.9%	1.3%
O=C(CCc1ncc(-c2ccccc2)o1)Nc1ccc(N2CCOCC2)cc1N1CCOCC1	.	.	.	.	-42.3%	.
NC(=O)c1ccc(COC(=O)c2ccccc2-c2ccccc2)cc1	.	.	.	.	-31.8%	.
COc1ccc2c(C)c(CCC(=O)N3CCN(Cc4ccccc4)CC3)c(=O)oc2c1	.	.	.	.	-1.6%	.
CC(=O)C[C@H]1c2cc(F)ccc2S(=O)(=O)N1c1ccc(N(C)C)cc1	14.6µM*	-2.8%	3.1	13µM*	-24.5%	-1.4%
NC(=O)c1nn(CC(=O)NCc2ccc(F)cc2)c(=O)c2ccccc12	.	.	.	.	3.9%	.
CC(C)(C)CN1CCOC[C@H]1c1ncc(-c2ccc(S(C)(=O)=O)cc2)[nH]1	.	.	.	.	6.0%[176 µM]	.
O=C(CC(CC(=O)c1ccccc1)c1ccncc1)c1ccccc1	?	-13.0%	-2.4	?	-20.5%	3.9%
CN(CC(=O)Nc1ccccc1Br)CC(=O)NC(c1ccccc1)c1ccccc1	?	-5.2%	-50.7*	?	-25.3%	-10.9%
COc1ccc(NC(=O)c2nc(C)c(C3(C)CC(c4cccnc4)=NO3)s2)cc1 (centres undefined)	5.8µM*	6.51µM*	30.7	3.66µM*	1.6%	?
COc1cc2c3nnc(-c4ccccc4)c-3cn(Cc3ccc(F)cc3)c2cc1OC	8.2µM*	20.6µM*	-192.1*	14.6µM*	?	18.4µM*
CC1=C(C#N)C(NC(=O)CCC2CCCCC2)(C(F)(F)F)C(=O)N1 (centres undefined)	.	.	.	.	24.9%	.
CS(=O)(=O)c1ncc(Cl)c(C(=O)N2CCN(c3cccc(Cl)c3)CC2)n1	1.03µM*	.	.	0.517µM*	7.8%	.
Cc1ccc(-n2nc3c(N4CCC(C(=O)N5CCN(C)CC5)CC4)nnc(C)c3c2C)cc1	-20.6%	-23.8%	-18.1	-13.2%	3.9%	-24.7%
Cc1cccc2nc(CSc3nc4[nH]ncc4c(=O)n3-c3ccccc3Cl)cc(=O)n12	14.6µM*	-10.7%	-6.0	20.6µM*	-18.6%	-12.0%
NC(=O)CC(NC(=O)c1ccccc1)c1ccc(NC2CCCC2)c([N+](=O)[O-])c1 (centres undefined)	4.61µM*	-2.7%	-0.9	18.4µM*	?	-2.8%
